Source: PubChem BioAssay AID2685 (National Center for Advancing Translational Sciences (NCATS), 2010)
The campaign covered roughly 320,000 compounds. About 2,100 (0.66%) were called active. Not shown: some 53% with an inconclusive outcome. Calls come from the whole dose curve; as a rule, active = well fitted inhibition curve with a large enough effect in the signal ratio, with a control signal flat (not every such curve was filed as active); inconclusive = small, poorly fitted or top-dose-only effect, or effect the other way, or a change in a side signal; inactive = flat fitted curve, though single readings scatter; the % refers to the signal ratio. The sample as a whole holds a higher share of actives than the screen did.

Experiment: qHTS Assay for Lipid Storage Modulators in Drosophila S3 Cells;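 for cell number change: cells counted by Cell Tracker Red CMTPX staining in the red channel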; for lipid storage change, negative = inhibition: % is set by controls: 0 for no effect and ±100 for the full control effect
Conditions: BODIPY lipid droplet fluorescence, 18-24 h, cells fed with added oleic acid; cell number change: measured here: cell count max response; series mostly up to 46.1 µM
Summary of the method: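 Drosophila S3 cells loaded with oleic acid (400 uM, as added) and compounds at several concentrations; lipid droplets imaged by 488-nm laser-scanning cytometry, 500–530 nm intensity and object ratio to cell channel. Percent activity normalized to 20 uM Triacsin C.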
Potency is the fitted concentration of half-maximal effect.

Question: With `COc1ccc(NC(=O)Cn2cnc3c(nnn3-c3ccc(C)cc3)c2=O)cc1` as the compound, how does the cell number change read?
Answer: -12.8%

Question: What about the lipid storage change, negative = inhibition of the same compound?
Answer: -12.6% [at 9.22 µM] (inactive)

Question: For `CN(C)c1ccc(C(=S)N2CCN(Cc3ccccc3)CC2)cc1`, which Potency is on record?
Answer: inactive

Question: And the cell number change?
Answer: -4.36%

Question: For `COc1cccc(C2=NOC(C(=O)Nc3ccc(OC)c(OC)c3)C2)c1` (configuration not stated), which Potency is on record?
Answer: 11.6 µM (active)

Question: For `COc1ccccc1OCC(=O)Nc1ccccc1C(=O)N1CCCCC1`, which Potency is on record?
Answer: inactive

Question: For `O=C(c1cccc(Cl)c1)N1CCC(N2CCC(C(=O)N3CCOCC3)CC2)CC1`, which Potency is on record?
Answer: inactive

Question: And the cell number change?
Answer: -7.23%

Question: With `COc1ccc(C(=O)OCc2cc(C)ccc2C)cc1S(=O)(=O)N1CCCC1` as the compound, how does the Potency read?
Answer: 0.082 µM (active)

Question: And the cell number change?
Answer: -10.2%

Question: Which results are given for `CCc1ccc(-c2cc(C)no2)cc1S(=O)(=O)NCc1ccccc1OC`?
Answer: Potency: inactive; cell number change: 2.29%

Question: With `Cc1c(C#N)sc(C(N)=O)c1C` as the compound, how does the Potency read?
Answer: inactive

Question: What about the cell number change of the same compound?
Answer: 10.5%

Question: Which Potency does the source give for `Cn1c2ccccc2c2nnc(SCC(=O)NC3CCCC3)nc21` here?
Answer: inactive

Question: What about the cell number change of the same compound?
Answer: -23.7%

Question: Which results are given for `COc1cc(C(=O)N2CCN(C)CC2)cc(OC)c1OC`?
Answer: Potency: inactive; cell number change: -9.94%

Question: With `CCOC(=O)C1=C(N)OC2=C(C(=O)CC(C)(C)C2)C1c1cccnc1` (configuration not stated) as the compound, how does the Potency read?
Answer: inactive

Question: What about the cell number change of the same compound?
Answer: -4.63%

Question: What does the source list for `CC1=Nc2ccccc2/C1=C\c1nc(-c2ccc(F)cc2)oc1O`?
Answer: Potency: 4.11 µM (active); cell number change: -8.49%

Question: Which Potency does the source give for `CCOc1cc(/C=N\NC(=O)OC)ccc1OC(=O)c1ccco1` here?
Answer: inactive

Question: And the cell number change?
Answer: 10.8%

Question: Which results are given for `COCCNC(=O)C1(C)C=CC2(CCCCC2)N1C(=O)c1ccccc1` (configuration not stated)?
Answer: Potency: inactive; cell number change: -12.7%

Question: For `CCn1c(CSc2nc(C)cs2)nc2cc(S(=O)(=O)N(C)C)ccc21`, which Potency is on record?
Answer: inactive

Question: And the cell number change?
Answer: -5.93%

Question: What does the source list for `Cc1ccc(C(=O)N2CCN=C2SCc2ccc([N+](=O)[O-])cc2)cc1`?
Answer: Potency: inactive; cell number change: 4.98%

Question: Which results are given for `c1ccc(-c2cnn3c(-c4ccccc4)c(-c4ccccc4)nc3n2)cc1`?
Answer: Potency: 3.26 µM (active); cell number change: -3.03%

Question: Which Potency does the source give for `Cc1ccc(Cc2nc(-c3cccnc3)no2)cc1` here?
Answer: inactive

Question: What about the cell number change of the same compound?
Answer: -9.21%

Question: Which Potency does the source give for `C=CCN(C(=O)c1csnn1)C(C(=O)NC1CCCC1)c1ccccc1F` (configuration not stated) here?
Answer: inactive

Question: And the cell number change?
Answer: -7.62%

Question: With `Cc1c(C(=O)NCCN(C)C)oc2ccc(S(=O)(=O)N3CCCC3)cc12` as the compound, how does the Potency read?
Answer: 0.116 µM (active)

Question: And the cell number change?
Answer: 13.1%

Question: Which Potency does the source give for `Nc1nc(CN2CCc3ccccc3C2)nc(Nc2ccccc2)n1` here?
Answer: inactive

Question: With `COc1cccc(CN2CCSCC2)c1OC` as the compound, how does the Potency read?
Answer: inactive

Question: And the cell number change?
Answer: 10.1%

Question: Which Potency does the source give for `CC(C)c1nnc(NC(=O)COc2ccccc2[N+](=O)[O-])s1` here?
Answer: inactive

Question: What about the cell number change of the same compound?
Answer: 0.142%

Question: Which Potency does the source give for `Oc1ccc(CNC2CCCCC2)cc1` here?
Answer: inactive

Question: What about the cell number change of the same compound?
Answer: 0.0125%

Question: With `Cc1ccc2nc3sc(-c4nnc(-c5ccccc5[N+](=O)[O-])o4)c(N)c3cc2c1` as the compound, how does the Potency read?
Answer: inactive

Question: Which results are given for `CCCN(CC(=O)Nc1ccccc1C)C(=O)c1ccc(N2CCCCC2)c([N+](=O)[O-])c1`?
Answer: Potency: inactive; cell number change: -25%

Question: For `CCOCCCNC(=O)c1oc2ccc(S(=O)(=O)N3CCOCC3)cc2c1C`, which Potency is on record?
Answer: 18.4 µM (active)

Question: With `CC(C)Sc1nc2c(c(=O)[nH]c(=O)n2C)n1Cc1ccccc1` as the compound, how does the Potency read?
Answer: inactive

Question: For `O=C(Nc1ccccc1)NC1CCN(Cc2c(F)cccc2Cl)CC1`, which Potency is on record?
Answer: inactive

Question: What about the cell number change of the same compound?
Answer: 4.31%
